What all share (assay): NCI-60 one-dose screen, 48 h (100 = growth as untreated, 0 = no growth, -100 = all killed)
Holding throughout (conditions): 10 µM unless noted

For assay [1], the system named is DU-145 prostate.
Assay [2] concerns K-562 leukemia.
Assay [3] concerns MALME-3M melanoma.
The test system of assay [4] is MDA-MB-231 breast.
Assay [5] concerns RXF 393 renal.
In assay [6] the test system is SF-268 CNS.
The subject of assay [7] is SF-295 CNS.
Assay [8] relates to SF-539 CNS.
Assay [9] concerns UACC-257 melanoma.
In assay [10] the test system is M14 melanoma.
The subject of assay [11] is HCT-15 colon.
Assay [12] concerns HT29 colon.
For assay [13], the system named is SNB-75 CNS.
Assay [14] relates to SNB-19 CNS.
Assay [15] concerns U251 CNS.
The subject of assay [16] is PC-3 prostate.
Assay [17] concerns SK-MEL-5 melanoma.
For assay [18], the system named is UACC-62 melanoma.
In assay [19] the test system is LOX IMVI melanoma.
Assay [20] deals with SK-MEL-28 melanoma.

This is part of a sample that, as a whole, favours compounds with a hit. Of some 83,000 tested, about 20% had one in any assay.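 Single-dose data. Exposure time 48 hours. Values below 10 considered active.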 A number with no mark means an inactive call. The source made the active and inactive calls.

As for `Cc1ccc(C(=O)CSc2nc3ccccc3c(=O)n2C)cc1`, the growth in assay [1] was 95.3%; in [2], 68.8%; in [3], 107%; in assay [4] it was 80%; in assay [5], 101%; in [6] it was 94.5%. In addition, the growth in [7] is 88.6%; in [8], 93.4%; in [9] it was 93.2%; in assay [10], 94.3%; in [11], 94.5%; in assay [12] it was 111%. Further, the growth in assay [13] is 75.5%; in [14] it was 94.9%; in assay [15], 94.6%; in assay [16], 88.5%; in assay [17] it was 81.4%; in [18], 70.3%. In addition, the growth in assay [19] was 93%; in assay [20], 101%.
As to `NNc1nnc2nc(Nc3ccccc3)nc(Nc3ccc(S(N)(=O)=O)cc3)n12`, the growth in [1] is 112%; in assay [2] it was 101%; in assay [3] it was 101%; in [4], 95.8%; in [5], 101%; in assay [6], 107%. Further, the growth in assay [7] was 106%; in assay [8] it was 96.5%; in assay [9] it was 106%; in assay [10], 108%; in assay [11], 100%; in assay [12] it was 108%. Also, the growth in assay [13] was 90.6%; in assay [14], 102%; in [15], 105%; in assay [16] it was 103%; in [17] it was 101%; in [18], 95.8%. Further, the results for the growth in assay [19] and in [20] were 97.3% and 106%, respectively.
Take `COc1ccc2c(c1)c(/C=N/Nc1ccnc3cc(Cl)ccc13)cn2C`: the growth in assay [1] was -93.3% (active); in assay [2] it was -48.1% (active); in assay [3] it was -77.2% (active); in [4], -82.8% (active); in assay [5], -81.1% (active); in assay [6], -67.1% (active). In addition, the growth is -84.4% (active) in assay [7]; -82.9% (active) in [8]; -84.2% (active) in assay [9]; -72% (active) in [10]; -85.3% (active) in assay [11]; -44.8% (active) in assay [12]. Besides, the growth in [13] is -91.2% (active); in assay [14] it was -68.1% (active); in [15] it was -80.1% (active); in assay [16], -83.8% (active); in assay [17], -95% (active); in assay [18], -57.7% (active). In addition, the growth in assay [19] was -78.7% (active); in [20], -85.2% (active).
As for `CCCc1[nH]c(-c2cc(N)ccc2Cl)c2c1C(=O)CCCC2`, the growth in assay [1] was 107%; in assay [2] it was 93.1%; in assay [3], 93.7%; in assay [4], 100%; in assay [5], 102%; in [6], 97.3%. Further, the growth was 80.8% in [7]; 98.3% in assay [8]; 104% in [9]; 107% in [10]; 90.6% in assay [11]; 104% in [12]. For the same compound, the growth in assay [13] was 89.2%; in assay [14], 100%; in assay [15], 102%; in assay [16], 85.6%; in assay [17] it was 98.1%; in assay [18], 82.1%. The growth in [19] was 107%; in [20], 102%.
In the case of `CCC(=C(c1ccc(OCCN2CCCCCC2)cc1)c1ccc(OCCN2CCCCCC2)cc1)c1ccc(Cl)cc1`, the growth is 39.4% in assay [1]; -32.8% (active) in assay [2]; -55.4% (active) in assay [3]; 33.6% in [4]; -72.3% (active) in [5]; 56% in [6]. Moreover, the growth in [7] is -77.3% (active); in assay [8], -79.6% (active); in assay [9], -55.8% (active); in assay [10], -74.4% (active); in assay [11] it was -58.9% (active); in [12] it was -44.7% (active). The growth in assay [13] was 62%; in assay [14], -21.3% (active); in assay [15], -69.8% (active); in assay [16] it was 27.7%; in assay [17], 21.5%; in assay [18], -35.4% (active). The growth was -89.6% (active) in assay [19] and -82% (active) in assay [20].
Take `Cc1[nH]c(C(=O)Nc2ccccc2OCc2cccc(C(=O)NC3CCCNC3)c2)c(Cl)c1Cl` (stereo not given): the growth in assay [1] is -89% (active); in [2], -38.9% (active); in assay [3], -68.4% (active); in assay [4] it was -68% (active); in assay [5], -69.4% (active); in [6], 25.1%. The growth in assay [7] is -87.9% (active); in assay [8] it was -84.6% (active); in assay [9], 94.6%; in assay [10] it was -87% (active); in [11], -84.2% (active); in assay [12] it was -58.9% (active). Besides, the growth in assay [13] was 84.1%; in [14], -80.4% (active); in assay [15] it was -57.6% (active); in assay [16], -82.2% (active); in [17] it was -22.9% (active); in [18], -84.4% (active). The growth in assay [19] was -89.8% (active); in [20] it was -84.9% (active).

For the origin of these results see PubChem BioAssay (NCI).
